Source: PubChem (National Center for Advancing Translational Sciences (NCATS))
Only some compounds are listed: those with a hit (about 12% of all), similar ones and a draw of the others.
Shiga inhibitor: A qHTS for Small Molecule Inhibitors of Shiga Toxin; AID 2315, 2010; inhibition, % at 38.7 µM; Vero cells, Shiga toxin protein synthesis inhibition reporter; 290,000 compounds, 9.2% hits; in the data active means inhibition mostly above about 28%, no sharp cut-off; inactive means mostly below about 43%; further: 0% is about no effect
Sm TGR inh: qHTS Assay for the Inhibitors of Schistosoma Mansoni Peroxiredoxins. Schistosoma mansoni thioredoxin glutathione reductase (TGR), Q962Y6. purified TGR, DTNB reduction, TNB absorbance 405 nm. Potency, µM (highest dose often 114 µM), for the others: top-dose activity change, negative = inhibition, usual class: inhibitors. 360,000 compounds, 3% hits; active means well fitted inhibition curve with a large enough effect; inconclusive means small, poorly fitted or top-dose-only effect; inactive means no such curve, though single readings can be large or run the other way; further: potency means the concentration at half of the fitted maximal effect; on the % scale 0 is the no-effect control and ±100 the full control effect; nearly all actives have a fitted effect of over 60% in size
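TGR 20 nM + NADPH 100 uM (dispensed conc.), cpd preinc 15 min RT; start with NADPH (500 uM addition) then DTNB (15 mM addition). Kinetic TNB absorbance, 405 nm filter. Four-parameter Hill fit across titration.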
FMDV antiviral: High Throughput Screening for Foot and Mouth Disease Virus Antivirals; FMDV antiviral cell-based qHTS; Potency, µM (titrated, usually from 57.9 µM), without a hit: top-dose activity change, negative = inhibition, actives largely listed as inhibitors; 410,000 compounds, 1.2% hits; AID 1159524, 2015; calls by dose curve; tested in HEK293T cells; further: read-out not given here; potency means the concentration at half of the fitted maximal effect; on the % scale 0 is the no-effect control and ±100 the full control effect; nearly all actives have a fitted effect of over 45% in size
Cycloheximide cs: Cycloheximide Counterscreen for Small Molecule Inhibitors of Shiga Toxin. cell reporter, cycloheximide protein synthesis inhibition counterscreen. max response, %. 300,000 compounds, 12% hits; in the data active means max response mostly above about 13%, no sharp cut-off; inactive means mostly below about 14%; further: read at 38.3 µM for the half of the compounds with a filed dose; 0% is about no effect
* = called active by the depositor; u = inconclusive; x = no result shown; + = active, no number.

SMILES | Shiga inhibitor | Sm TGR inh | FMDV antiviral | Cycloheximide cs
COc1ccc(N2CCN(CCCNC(=O)c3nnc(Cc4ccc(F)cc4)o3)CC2)cc1 | x | -10% | -22% | x
Cc1nn(CCO)c2nc(-c3cccs3)cc(C(F)(F)F)c12 | -4 | 25µM* | -22% | 10
Cc1ccc(Nc2ccc(N3CCN(C(=O)c4ccc([N+](=O)[O-])cc4)CC3)nn2)cc1 | x | 4% | -24% | x
COc1ccccc1CNC(=O)c1ccc2[nH]c(C)c(C)c2c1 | x | 1% | 3% | x
CC(C)NC(=O)Cn1ccc2cc(S(=O)(=O)N3CCCCCC3)ccc21 | x | 4% | -15% | x
COC(=O)[C@@]1(Cc2ccc(OC)cc2)[C@H]2c3cc(C(=O)N(C)C)n(C[C@H](O)CO)c3C[C@H]2CN1C(=O)c1ccccc1 | -2 | -20% | -4% | -3
Cc1nc(C)c(C(=O)N/N=C/c2cn(C)c3ccccc23)s1 | -12 | 0% | u | -5
CCOC(=O)C(C)n1cnc2c(nnn2-c2ccc(C)cc2)c1=O (stereo unspecified) | 14 | 8% | 34% | 15
CCOC(=O)c1c(C)oc2nc(C)nc(N3CCN(c4cccc(C)c4C)CC3)c12 | x | 12% | 0% | x
COC(=O)c1cccc(NC(=O)c2onc3c2CCCC3)c1 | + | -8% | 51% | 99*
Cc1ccc(C(=O)CCNc2ccc(Cl)cc2)o1 | 31 | -32% | 16% | 17*
Cc1nc(Nc2cccc(O)c2)c2oc3ccccc3c2n1 | 52* | -2% | -23% | 42*
Cc1ccc(-c2nc(CS(=O)CC(=O)N3CCN(c4ccc(Cl)cc4)CC3)c(C)o2)cc1 (stereo unspecified) | x | u | -24% | x
CC(=O)Nc1ccc(Oc2cc(N)cc([N+](=O)[O-])c2)cc1 | 37 | 0% | 13% | 8
O=C(Oc1c(CN2CCOCC2)cc(Cl)c2cccnc12)c1ccccc1 | 28 | -15% | -29% | 8
c1ccc(CSCc2cn3ccsc3n2)cc1 | 12* | -6% | 8% | 39*
COc1cc(Nc2nc3ccccc3c3nnc(C)n23)cc(OC)c1 | x | -3% | -29% | x
Cc1csc(NC(=O)c2cccc(S(=O)(=O)N3CCN(C)CC3)c2)n1 | 21 | -1% | 6% | 5
CC(C)C(=O)c1cc2c(cc1NC(=O)c1ccccc1F)OCCO2 | x | 9% | -17% | x
Cc1ccc(NC(=O)c2ccc3ncsc3c2)cc1S(=O)(=O)N(C)C | 146* | 6% | x | 70*
COc1cc(NC(=O)c2cc(-c3cccc(OC)c3)n[nH]2)cc(OC)c1 | x | 3% | 39% | x
O=C(NC(=S)Nc1ccc(S(=O)(=O)N2CCCC2)cc1)c1cccs1 | 0 | 18µM* | u | 13
O=C(NC1CCCCCCC1)c1ccc(Br)cc1 | x | x | 0% | x
CC(C)CN1C(=O)c2ccc(NC(=O)c3ccco3)cc2C1=O | 61* | 15% | 61% | 49*
COc1ccc(C[C@H]2CN3C(=NC[C@@H]3Cc3ccccc3)N2CCNC(=O)CCC2CCCCC2)cc1 | -24 | -10% | 0% | -3
SMILES | Shiga inhibitor | Sm TGR inh | FMDV antiviral | Cycloheximide cs
Cn1cccc1/C=C1/C(=O)NC(=O)N(C(C)(C)C)C1=O | -6 | 4% | -18% | -2
Nc1nc(N)nc(-c2ccc(Cl)cc2)n1 | 25 | 6% | x | 29*
COc1ccc(-c2cc(C(F)(F)F)n3nc(C(=O)Nc4sc5c(c4C(=O)OC(C)C)CCC(C)C5)cc3n2)cc1 (stereo unspecified) | x | 0% | -18% | x
O=C(N/N=C/c1cc(O)ccc1[N+](=O)[O-])c1ccc2c(c1)OCCO2 | -15 | -10% | u | 15*
COc1cccc(C(=O)Nc2nc(-c3ccncc3)cs2)c1 | 31 | 0% | -15% | 6
Cc1nn(-c2ccccc2)c2nc(-c3ccncc3)cc(C(=O)NCc3ccco3)c12 | 2 | 45µM* | 10% | 2
COC(=O)c1ccc(Cl)cc1NC(=O)/C=C/c1ccc(C)o1 | -4 | 20µM* | -5% | -3
CCCC(=O)N1CCN(c2ccc(NC(=O)c3ccc([N+](=O)[O-])o3)cc2Cl)CC1 | -35 | u | 20µM* | -16
Cc1ccc(CCNC(=O)c2ccc3nc(N4CCC(C)CC4)sc3c2)cc1 | x | 10% | -11% | x
C(=N\Nc1nc2ccccc2[nH]1)/c1ccc2ncccc2c1 | 58* | 10% | 30% | 58*
COc1ccc(C)cc1NC(=O)N1CCN(S(=O)(=O)c2ccc3c(ccn3C)c2)CC1 | x | 8% | -17% | x
COc1cc(NC(=O)c2cccc3c(-c4cccnc4)coc23)cc(OC)c1OC | x | x | 13µM* | x
Cc1ccc(N)cc1O | x | 6.3µM* | -9% | x
CCN1CCN(CCC(=O)Nc2ccc(C)cc2)CC1 | -11 | 0% | -13% | 1
Fc1ccccc1NC(=S)N/N=C/c1ccccc1Br | 70 | 1% | 73% | 22*
Cc1cc(N/N=C/c2ccccc2Cl)nc(NCc2ccccc2)n1 | 24 | 2% | u | 28*
CN=C1S/C(=C\c2ccc(SC)cc2)C(=O)N1C | 56* | 10% | 21% | 33*
CCc1c(C)sc(NC(=O)c2ccoc2C)c1C(N)=O | 12 | -15% | -5% | 22*
CCc1cccc(NC(=O)CSc2nnc(-c3cc4occc4n3C)n2-c2ccccc2C)c1 | x | 0% | 4% | x
COC(=O)C1=C(C)NC(=S)NC1c1ccc(-c2ccccc2C(=O)OC)o1 (stereo unspecified) | 5 | u | -26% | 5
Cc1ccc(/C=C(\C#N)c2nc3ccccc3[nH]2)s1 | 53* | 24% | x | 49*
CN(C)S(=O)(=O)c1cc(NC(=O)CNCc2ccccc2)ccc1Cl | 67* | 1% | 21% | 41*
Cc1cccc(NC(=O)c2cccc(NC(=O)c3ccccc3)c2)n1 | 8 | 1% | -8% | -3
Cc1ccc(C)c(CN2CCCN(CC(=O)Nc3ccc(C)c(C)c3)S2(=O)=O)c1 | x | 6% | -14% | x
CC(C)(C)NC(=O)C(OC(=O)c1cccs1)c1ccccc1 (stereo unspecified) | 2 | 2% | 19% | 22*
Cc1ccc(-c2c(=O)n(OCc3ccccn3)c3ccccc3[n+]2[O-])cc1 | -11 | 0% | x | 9
O=C(O)c1cccc(NC(=S)N/N=C/c2cccnc2)c1 | 54 | 3% | -5% | 17*
Clc1ccc(-c2ccc(SCc3ccccn3)nn2)cc1 | 59* | 10% | 50% | 41*
COc1cccc(-c2nn(C)c3sc(C(=O)Nc4ccc5c(c4)OCCO5)cc23)c1 | 75* | -3% | 26% | 61*
